ABCB6 inh 2 – human ABCB6 transporter inhibition. Q9NP58. K562-ABCB6 porphyrin accumulation, flow cytometry, 1 h; active compounds read low. fluorescence ratio to DMSO, % at 10 µM. actives 0.19% (n = 360,000). AID 602162;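 active = fluorescence ratio to DMSO below 75%, the collection mean minus 3 SD; inconclusive = too few cells collected in the well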;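 note: signal is porphyrin accumulated inside mitochondria; 100% equals median channel fluorescence of DMSO control wells; lower ratio means ABCB6 inhibition with less porphyrin fluorescence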
Myeloid diff MLP – promotes myeloid progenitor differentiation. calls only at 10 µM. actives 1% (n = 360,000). AID 624256. ER-HoxA9 myeloid progenitors, lysozyme-GFP differentiation, flow cytometry;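 active = normalized GFP-positive differentiation at or above the plate's own cutoff, the solvent-only control mean plus 3 SD; inconclusive = no clear call, values can overlap the other calls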;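 note: cells exposed to compound for four days before flow analysis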
Exocytosis inh – lytic granule exocytosis inhibition. inhibition, % at 10 µM. TALL-104 LAMP-1 surface exposure, flow cytometry; cells stimulated with thapsigargin and PMA. actives 0.66% (n = 360,000);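 active = inhibition above about 55%, limit read from the data; inconclusive = no clear call, values can overlap the other calls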
ABCB6 inh CP1 – inhibitors of human ABC transporter ABCB6. shares compounds with ABCB6 inh 2. K562-ABCB6 porphyrin accumulation, flow cytometry, 1 h; active compounds read low. ratio response (% of DMSO), % at 10 µM. 700 tested, under 10 active;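 active = repeat-averaged ratio response below 75% of DMSO, the collection mean minus 3 SD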;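 note: median porphyrin fluorescence at 575 nm with 488 nm excitation from mitochondria; lower ratio means less porphyrin signal so ABCB6 inhibition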
K562 vector FC – effect in K562 cells lacking ABCB6, counter-screen | shares compounds with ABCB6 inh 2 | K562 empty-vector cells, flow cytometry fluorescence, 1 h | percent response (fluorescence), % at 100 µM | 25 tested, under 10 active | AID 624484;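 active = compounds whose half-maximal effective concentration is below 100 µM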
* = called active by the depositor; i = inactive; u = inconclusive; x = no result given; + = active, no number. Hits are enriched below; roughly 1.8% of the tested compounds scored in any of these assays.

SMILES	ABCB6 inh 2	Myeloid diff MLP	Exocytosis inh	ABCB6 inh CP1	others
COCCNC(=O)c1c(N)n(-c2ccccc2)c2nc3ccccc3nc12	92.0	i	2.1	x
C[C@@H]1CN([C@@H](C)CO)C(=O)CCCn2nncc2CO[C@@H]1CN(C)C(=O)OCc1ccccc1	106.0	i	-0.1	x
CSCCC(C)N1CCC(Oc2ccc(C(=O)NCc3ccccn3)cc2)CC1 (stereo unspecified)	98.0	i	-8.5	x
CCN1C(=O)c2ccccc2S(=O)(=O)c2ccc(C(=O)NCCCN(CC(C)C)CC(C)C)cc21	66.0*	i	26.8	101.0
CSc1ccc(CN2CCC2(C)C(=O)NC2CCN(Cc3ccccc3)CC2)cc1 (stereo unspecified)	87.0	i	-3.1	x
Cc1c(C(=O)Nc2ccc(OC(F)(F)F)cc2)sc2nc3n(c(=O)c12)CCC3	66.0*	i	0.4	98.0
COC(=O)C1CCN(C(=O)Cc2ccccc2OC)CC1	72.0*	i	-1.4	99.0
CC1(c2cccc(Br)c2)NC(=O)N(CC(=O)N2CCc3ccccc32)C1=O (stereo unspecified)	93.0	i	1.5	x
COc1ccc(OCCN2CCC(C(=O)NC(c3ccc(Cl)cc3)c3cnccn3)CC2)cc1 (stereo unspecified)	93.0	i	-1.1	x
N#C/C(=C\c1c[nH]c2ccccc12)C(=O)NCC1CCCO1 (stereo unspecified)	101.0	i	-2.3	x
O=C(NCc1ccc2c(c1)OCO2)c1nnc(Cc2ccc(F)cc2)o1	99.0	i	-5.9	x
O=C(Nc1cccc(Oc2ccccc2)c1)C1Cc2c(-c3ccco3)ccnc2O1 (stereo unspecified)	69.0*	i	-3.0	97.0
CC1CCC2(CC1)NC(=O)N(CC(=O)N1CCOCC1)C2=O (stereo unspecified)	101.0	i	1.1	x
Cc1ccc(NNC(N)=S)cc1Cl	98.0	i	6.3	x
Cc1ccc(C)c(Cc2c(C)nc3c(C(=O)N4CCOCC4)cnn3c2C)c1	93.0	i	2.4	101.0
C[N+](C)(C)CCN1C(=O)c2ccccc2C1=O	100.0	i	6.8	x
Cc1ccc2nc(/C(C#N)=C/c3ccccc3C(=O)O)[nH]c2c1	99.0	i	-1.2	x
C[C@H](NS(=O)(=O)c1ccc2c(c1)OCCCO2)C(=O)N1CCN(Cc2ccc(C#N)cc2)CC1	99.0	i	-3.8	x
O=C(Cc1c[nH]c2ccccc12)N1CCN(S(=O)(=O)c2ccc(Cl)cc2)CC1	101.0	i	-7.8	x
COC(=O)C(CC(=O)c1ccc(C)cc1)n1nc(C)cc1C (stereo unspecified)	101.0	i	56.6*	x
COc1cc(OC)cc(C(=O)N2CCN(C3CCC(C)CC3)CC2)c1 (stereo unspecified)	93.0	i	-3.7	x
COc1cc(-c2coc3c(C(=O)NCc4ccc(N(C)C)cc4)cccc23)ccc1O	100.0	i	3.6	x
Cc1sc2ncn(-n3c(C)ccc3C)c(=O)c2c1C	98.0	i	-4.6	x
O=c1[nH]c(-c2ccc(F)cc2)nc2c1sc(=S)n2-c1ccccc1	98.0	i	-1.0	x
CCCc1cc(=O)[nH]c(SCC(=O)Nc2ccc(N3CCCCC3)cc2)n1	96.0	i	1.4	x
SMILES	ABCB6 inh 2	Myeloid diff MLP	Exocytosis inh	ABCB6 inh CP1	others
COc1cc2c(cc1OC)-c1cc(OCCN3CCOCC3)nc(=O)n1CC2	636.0	+	-0.5	x
Cc1nc(Nc2ccc(Cl)cc2)c2nnn(Cc3ccccc3)c2n1	99.0	i	2.0	x
COc1ccc(C(=O)Oc2c(CN3CCOCC3)cc(Cl)c3cccnc23)cc1	104.0	x	4.6	x
CN1CCN(c2nc3ccccc3nc2C(C#N)C(=O)OC2CCCCC2)CC1 (stereo unspecified)	65.0*	i	2.7	99.0
Cc1ccc(-n2nc3c(c2NC(=O)C2CCCC2)CS(=O)(=O)C3)cc1	10.0*	i	-15.7	95.0
O=C(CSc1n[nH]c(-c2ccc(Br)cc2)n1)N1CCOCC1	100.0	i	-1.8	x
Cc1ccc(OCC(O)CNC(=O)c2ccccc2C(=O)O)cc1 (stereo unspecified)	71.0*	i	0.1	99.0
S=C1CC2CCCC(C2)N1 (stereo unspecified)	94.0	i	0.9	x
NC(N)=NC(=O)c1nc(Cl)c(N2CCCCCC2)nc1N	100.0	i	0.1	x
CSc1ncc(Cl)c(C(=O)Nc2cccc3ccccc23)n1	101.0	i	24.5	x
O=C1C=CC(=O)c2c(O)c(N3CCN(CCOCCO)CC3)c(Br)c(O)c21	404.0	u	62.0*	x
CCn1ccnc1CNC(=O)CC1C(=O)NCCN1CC(c1ccccc1)c1ccccc1 (stereo unspecified)	100.0	i	-0.4	x
CCOC(=O)c1cc2nc(Nc3ccc(OC)cc3)sc2s1	134.0	+	-0.6	x
Cn1nnnc1Sc1ncnc2scc(-c3ccc(Cl)cc3)c12	104.0	i	0.9	x
Cc1nn(CCC(=O)O)c2nc(-c3cccnc3)cc(C(F)(F)F)c12	105.0	i	2.0	x
COc1ccc(CCNC(=O)c2cccc(S(=O)(=O)N3CCOCC3)c2)cc1OC	96.0	i	-3.3	x
CCN(CC)CCC(=O)NN	94.0	x	4.6	x
CCn1c(SCC(=O)NC2CC2)nc2ccccc21	97.0	i	-2.4	x
COc1cccc(C2=CC(=O)CCC2)c1	99.0	i	0.1	x
CN1CCN(c2cc(=O)n(Cc3ccc(F)cc3)c(=O)[nH]2)CC1	97.0	i	-0.1	x
Cc1cccc(C)c1NC(=O)c1nc(S(=O)(=O)Cc2ccccc2)ncc1Cl	93.0	i	47.3	x	K562 vector FC=237.2
Cc1ccc(Oc2cc([N+](=O)[O-])cc3c2C(=O)Nc2ccccc2O3)cc1	105.0	+	1.7	x
Cc1nnc(NC(=O)c2nc(S(=O)(=O)Cc3ccccc3)ncc2Cl)s1	113.0	i	4.5	x	K562 vector FC=213.7
CN(C)CCCNc1ncnc2sc(-c3ccccc3)cc12	98.0	i	8.1	x
CC1(C)OC2C(O1)[C@@H](CO)O[C@H]2n1cnc2c(N)ncnc21 (stereo partly specified)	101.0	i	-3.3	x
